Wnt bcat act: activates Wnt/beta-catenin signaling in a reporter cell assay; activation, % at 9.35 µM; actives 1.2% (n = 300,000); activator, plate reader; in the data active = activation above about 30%, passing the limit was not always enough; inconclusive = no clear call, values can overlap the other calls;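 also: 0% = neutral control wells and 100% = positive control wells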
PAX8 inh HTS: PAX8 transcriptional activity inhibition; RMG-I TPO-luciferase reporter, SteadyGlo, 24 h; actives 1.2% (n = 360,000); inhibition, % at 12.6 µM;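 active = mean replicate inhibition at least 60% with every replicate also reaching 60%; inconclusive = only one of the two criteria is met; inactive = mean below 60% and not all replicates reaching 60%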;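 also: luciferase light reporting Pax8 driven TPO promoter activity; plate controls were median of neutral control wells for no effect and mitoxantrone controls for full effect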
MITF act: increases MITF-driven TRPM1 promoter luciferase signal; AID 588334; actives 0.75% (n = 300,000); SK-MEL-5 TRPM1-promoter luciferase, 24 h; % of positive control, neutral wells = 0; activation, % at 12.5 µM;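 active = mean activation of at least 80% with every replicate also reaching 80%; inconclusive = mean reaches 80% but some replicate falls short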;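 also: 0% = neutral control wells and 100% = parthenolide positive control wells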
EWS-Fli inh: EWS/Fli transcriptional activity inhibition; AID 651661; A673 NR0B1-luciferase reporter, viability-normalised; actives 0.67% (n = 350,000); inhibition, % at 12.6 µM;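 active = mean inhibition of at least 50% after viability correction, with every replicate also passing that limit; inconclusive = mean reaches 50% but only one of two replicates passes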;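 also: firefly luciferase signal divided by Alamar Blue viability fluorescence both relative to DMSO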
TRPM1 prom inh: reduces MITF-dependent TRPM1 promoter luciferase signal; inhibition, % at 12.5 µM; actives 0.83% (n = 330,000); SK-MEL-5 TRPM1 promoter luciferase, 24 h;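 active = mean inhibition across replicates of 60% or more, whatever share of single replicates reaches that level; inconclusive = some that reach 60%, reason not given; inactive = mean inhibition across replicates below 60%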
esBAF inh: inhibitors of esBAF chromatin remodeling in mouse ES cells; Bmi1-luciferase knock-in reporter, 24 h; 100% = twice the neutral-well signal; reporter increase, % at 12.5 µM; actives 2% (n = 350,000); in the data active = activation above about 40%; inconclusive = no clear call, values can overlap the other calls;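 also: 0% = median of the plate's neutral control wells and 100% = double that signal; a rise in the Bmi1 reporter signal indicates esBAF inhibition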
Numbers without * were called inactive; ? = inconclusive; / = no result shown; ! = not confirmed by another sample. This is a sample that favours compounds with a hit; in the whole collection about 4% have one here.

SMILES | Wnt bcat act | PAX8 inh HTS | MITF act | EWS-Fli inh | TRPM1 prom inh | esBAF inh
Clc1ccc(/C=N/Nc2ncnc3ccccc23)cc1Cl | ? | -129 | / | / | -32 | 74*
CCCNC(=O)COC(=O)/C=C/c1ccc2c(c1)OCO2 | -1 | 69* | 3 | 3 | -1 | /
COc1ccc(CNC(=O)COC(=O)CCC(=O)c2cccs2)cc1 | 39* | 14 | -2 | 4 | 0 | -5
c1ccc(C2=NCCCO2)cc1 | -3 | -16 | / | -2 | / | -7
COc1ccc(NC(=S)Nc2ccc3snnc3c2)cc1 | 4 | -68 | 51 | -74 | -54 | 30
Cc1cccnc1NC(=O)Nc1cccc(Cl)c1 | 26 | -111 | 91* | -124 | -95 | ?
O=C(C[C@@H]1C[C@H]2c3cc(NS(=O)(=O)c4ccc(F)cc4)ccc3O[C@H]2[C@H](CO)O1)NCC1CC1 | / | 10 | / | 5 | / | 6
COc1ccc(NC(=O)N2CCCCN3[C@H](C2)[C@@H](c2ccc(C#Cc4ccccc4)cc2)[C@@H]3CO)cc1 | / | 92* | / | -10 | / | /
C[C@H]1CN([C@@H](C)CO)S(=O)(=O)c2ccc(-c3ccc(C(=O)N(C)C)cc3)cc2O[C@@H]1CN(C)C(=O)Nc1ccccc1F | / | 8 | / | 6 | / | 3
COc1cccc(-c2cnc3c(c2)C(=O)N([C@@H](C)CO)C[C@@H](C)[C@@H](CN(C)C(=O)CN(C)C)O3)c1 | / | / | / | 3 | / | -10
CC(C)CC#Cc1cnc2c(c1)C(=O)N([C@@H](C)CO)C[C@H](C)[C@H](CN(C)C(=O)c1cccnc1)O2 | / | / | / | -7 | / | 5
CN1C(=O)c2cc(NC(=O)Nc3ccccc3F)ccc2OC[C@H]2O[C@@H](CC(=O)NCCc3ccncc3)CC[C@H]21 | / | -6 | / | -4 | / | 2
C[C@@H]1CN([C@@H](C)CO)C(=O)c2cccc(NC(=O)Nc3ccc(F)cc3)c2O[C@H]1CN(C)S(=O)(=O)c1cn(C)cn1 | / | 11 | / | -6 | / | 0
CCN1CCN(CCNC(=O)c2ccc3c(c2)N(Cc2ccc(F)cc2)C(=O)/C(=C/c2ccccc2)S3)CC1 | 2 | 4 | -91 | -13 | 92* | -87
Cc1cccc(NC(=O)CN2C(=O)C3CC=CCC3C2=O)c1C (stereo not drawn) | 2 | -9 | / | -4 | / | 4
CC(=O)c1c(C)[nH]c(C(=O)OCc2cccc(C)c2)c1C | 8 | -65 | 15 | -28 | -11 | 54*
COc1ccc2nc(N3CCCC(C(=O)NCCCN4CCN(C)CC4)C3)sc2c1 (stereo not drawn) | 1 | -36 | / | / | -13 | 2
Cc1ccc(NC(=O)c2sc(N)nc2C)cc1 | 7 | -33 | 51 | -77 | -53 | 50*
CC(C)OC(=O)/C(C#N)=C/c1cn(C)c2ccccc12 | 2 | -7 | / | 0 | 8 | /
Cc1cc(/C=c2\sc3nc4ccccc4n3c2=O)c(C)n1-c1ccc(C(=O)O)cc1 | -3 | -3 | 1 | -18 | 3 | /
CCN1CCN(C2=C(NS(=O)(=O)c3ccc(NC(C)=O)cc3)C(=O)c3ccccc3C2=O)CC1 | 11 | 21 | -40 | -4 | 40 | 3
Cc1cc(C(=O)COC(=O)c2cccc(S(=O)(=O)N(C)C)c2)c(C)n1CC1CCCO1 (stereo not drawn) | 37* | -180 | ? | -3 | -83 | /
CN(C)c1ccc(/C=C/c2ccncc2)cc1 | 43* | -108 | 60 | / | -58 | 30
COc1ccc(C2=C(C=C(C#N)C#N)C(c3ccccc3C)c3ccccc3O2)cc1OC (stereo not drawn) | -2 | 65* | -7 | 18 | 8 | /
C[C@@H]1CN([C@H](C)CO)C(=O)c2cc(-c3ccc(F)cc3)cnc2O[C@H]1CN(C)CC1CCCCC1 | / | -14 | / | 27 | / | -2
SMILES | Wnt bcat act | PAX8 inh HTS | MITF act | EWS-Fli inh | TRPM1 prom inh | esBAF inh
Cc1ccccc1-c1nnc(-c2ccc(Br)cc2)o1 | 44* | -201 | / | / | -70 | 69*
C[C@H]1CCCCO[C@H](CN(C)Cc2ccccc2)[C@@H](C)CN([C@@H](C)CO)C(=O)c2cc(NC(=O)Nc3ccc(C(F)(F)F)cc3)ccc2O1 | / | 120* | / | 41 | / | -11
O=C(O)CCC(=O)N1N=C(c2ccc(Br)cc2)CC1c1ccc(Br)cc1 (stereo not drawn) | -2 | 7 | -2 | -1 | 2 | -10
Cc1ccc(C(=O)/C=C/c2ccccc2[N+](=O)[O-])cc1 | 50* | -7 | 44 | 5 | -40 | /
Nc1nc(N)nc(-c2ccccc2)n1 | 5 | -21 | 0 | -10 | -2 | 10
C[C@@H]1CCCCO[C@H](CN(C)C(=O)CCC(F)(F)F)[C@H](C)CN([C@@H](C)CO)C(=O)c2cc(NC(=O)Nc3ccc4c(c3)OCO4)ccc2O1 | / | 68* | / | 4 | / | 12
COc1ccc(NC(=S)c2ccccc2)cc1 | 16 | -161 | 83* | / | -80 | 61*
COc1ccccc1NC(=O)COC(=O)c1c(C)nn(-c2ccccc2)c1C | -2 | -98 | 100* | -54 | -93 | 59*
COC(=O)c1ccc(COC(=O)CNC(=O)c2ccc(OC)cc2)cc1 | 20 | -203 | 60 | -79 | -59 | 68*
CCCc1cc(C(N)=O)c(NC(=O)C2CCCO2)s1 (stereo not drawn) | / | / | 0 | / | 3 | 3
Cc1ccc(OCc2cc(C(=O)N3CCN(C)C[C@@H]3c3ccccc3)no2)cc1C | -1 | -218 | 113* | -123 | -108 | /
Clc1ccc(-c2cc3ccccc3[nH]2)cc1 | 42* | -142 | / | / | -32 | 81*
O=[N+]([O-])c1c(Nc2cccc(O)c2)cc(Cl)c2nonc12 | -18 | 112* | / | 59* | 77* | -36
O=C(O)c1ccc(Nc2nc(-c3ccccc3)cs2)cc1 | / | -221 | 55 | -27 | -45 | /
COc1ccc(Br)cc1C(C[N+](=O)[O-])c1c(N)n(C)c(=O)n(C)c1=O (stereo not drawn) | -3 | 4 | -80 | 14 | 80* | /
CC=Cc1ccc2n(c1=O)C[C@H]1[C@H](CO)[C@@H](C(=O)NCC3CC3)N(C(=O)CC3CC3)[C@@H]21 (mixture of isomers) | / | 5 | / | -1 | / | 2
CO[C@@H]1CN(C)C(=O)c2cc(NC(=O)CC(F)(F)F)ccc2OC[C@@H](C)N(C(=O)C2CCOCC2)C[C@H]1C | / | -9 | / | 7 | / | -2
Cc1ccc(/C=N/Nc2ccc(C(=O)O)cc2)o1 | 9 | -97 | 71 | -55 | -68 | /
CO[C@@H]1CN(C)C(=O)c2ccc(NC(=O)Nc3ccccc3F)cc2OC[C@@H](C)N(S(=O)(=O)CC(F)(F)F)C[C@H]1C | / | -21 | / | 9 | / | 10
O=C(NCCc1ccc(Cl)cc1)c1ccc(Br)s1 | 18 | -177 | ? | -113 | -90 | 64*
COC(=O)[C@@H](Cc1c[nH]c2ccccc12)NC(=O)c1ccc2c(c1)OCO2 | 38* | -85 | 67 | -66 | -67 | 68*
O=C1/C(=N\S(=O)(=O)c2cccs2)C([n+]2ccc(CCCc3ccccc3)cc2)=C([O-])c2ccccc21 | 3 | 8 | / | 4 | / | /
O=C(NOCc1ccccc1)c1ccccc1 | 32* | -43 | 34 | -8 | -32 | -18

Assay outcomes deposited in PubChem by Broad Institute.
